Results on 2 molecules are retold here after PubChem BioAssay (EPA / NIEHS).

Where “and” joins values, the source holds several entries; their conditions need not be identical. Identical values can stand only once. Some compounds were tested as several samples or in several runs, with calls that do not always agree. Calls of active or inactive are those of the source. Rule for the calls: active = hit-call score of the fitted dose curve at least 0.9, where 1 is the maximum; inactive = score below 0.9.

Read-out in assay [1]: Intercellular Adhesion Molecule 1 (ICAM1), ICAM1 (gene 3383)
The experiment in a line: BSK_hDFCGF_ICAM1: BioMAP Diversity Plus: hDFCGF Assay for Intercellular Adhesion Molecule 1 (ICAM1) Biomarker Activity (AID 2284287). The note with it: primary human foreskin fibroblasts. An outline of the steps: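 ICAM-1 ELISA readout 24 h after dosing, DMSO as baseline, in human dermal foreskin fibroblast cultures. Cytotoxicity checked in parallel wells by SRB staining (0.1% SRB, 10% TCA fixation, 560 nm).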

Read-out in a further assay: CD40, CD40 (gene 958)
The assay is described as follows: BSK_IMphg_CD40: BioMAP Diversity Plus: IMphg Assay for CD40 Biomarker Activity (AID 2284288). The note with it: primary human endothelial cells with macrophages. The method, then:
(§1) BSK_IMphg is a cell-based, multiplexed-readout assay that uses venular endothelial cells and macrophages, a human vascular primary cell, with measurements taken at 24 hours after chemical dosing in a microplate: 96-well plate.BSK_IMphg_CD40 is an assay component measured in the BSK_IMphg assay. It measures CD40 antibody related to regulation of gene expression using ELISA technology.Data from the assay component BSK_IMphg_CD40 was analyzed at the endpoint, BSK_IMphg_CD40, in the positive analysis fitting direction relative to DMSO as the negative control and baseline of activity. Using a type of binding reporter, gain or loss-of-signal activity can be used to understand protein changes. […]
(§2) The levels of cell surface (or secreted, indicated by the prefix "s") biomarker endpoints were measured by ELISA. Overt cytotoxicity to cells in confluent adherent cultures (all systems other than the BT system) was assessed by measuring total protein levels using sulforhodamine B (SRB) staining in parallel cultures at the time of biomarker measurements, indicated as SRB endpoints. For proliferation assays for adherent cell types, individual cell types are cultured at sub-confluence and relative cell numbers quantified by SRB staining at time points optimized for each system (48 h: 3C and CASM3C systems; 72 h: BT and HDF3CGF systems; 96 h: SAg system). […] Plates were read after 6 h.

Read-out in assay [2]: TIMP metallopeptidase inhibitor 2 (TIMP2), TIMP2 (gene 7077)
The experiment in a line: BSK_hDFCGF_TIMP2: BioMAP Diversity Plus: hDFCGF Assay for TIMP metallopeptidase inhibitor 2 (TIMP2) Biomarker Activity (AID 2284289). The note with it: primary human foreskin fibroblasts. On the procedure:
BSK_hDFCGF is a cell-based, multiplexed-readout assay that uses foreskin fibroblast, a human skin primary cell, with measurements taken at 24 hours after chemical dosing in a 96-well plate.BSK_hDFCGF_TIMP2 is an assay component measured in the BSK_hDFCGF assay. It measures TIMP-2 antibody related to regulation of gene expression using ELISA technology.Data from the assay component BSK_hDFCGF_TIMP2 was analyzed at the endpoint, BSK_hDFCGF_TIMP2, in the positive analysis fitting direction relative to DMSO as the negative control and baseline of activity. Using a type of binding reporter, gain or loss-of-signal activity can be used to understand protein changes. To generalize the intended target to other relatable targets, this assay endpoint is annotated to the 'protease' intended target family, where the subfamily is 'matrix metalloproteinase'.
as §2, with “system). SRB was performed by staining cells with 0.1% SRB after fixation with 10% TCA and reading wells at 560 nm.Viability and proliferation of PBMC (T cells) was quantified by Alamar Blue reduction for the SAg and BT systems. […] Then, Alamar Blue (20 uL/well) (Invitrogen, Cat DAL1100) was added for 6 h, and the plates were read with a fluorescence microplate reader at 546/580 nm (excitation/emission).” for “system).”

Read-out in assay [3]: Interleukin-1 alpha (IL1a), IL1A (gene 3552)
The experiment in a line: BSK_IMphg_IL1a: BioMAP Diversity Plus: IMphg Assay for Interleukin-1 alpha (IL1a) Biomarker Activity (AID 2284290). To be noted: primary human endothelial cells with macrophages. On the procedure: as §1, with “plate.BSK_IMphg_IL1a” for “plate.BSK_IMphg_CD40”, “IL-1a” for “CD40”, “BSK_IMphg_IL1a” for “BSK_IMphg_CD40”, “BSK_IMphg_IL1a,” for “BSK_IMphg_CD40,”
as §2

Read-out in assay [4]: E-selectin (Homo sapiens) (UniProt P16581)
The assay is described as follows: BSK_IMphg_ESelectin: BioMAP Diversity Plus: IMphg Assay for Eselectin Biomarker Activity (AID 2284291). The note with it: primary human endothelial cells with macrophages. Summed up:
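Analysed against DMSO baseline in the positive fitting direction, this endpoint is an ELISA read of E-selectin. It comes from human venular endothelial cells co-cultured with macrophages, sampled 24 h post-dose.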

Assay [5] in a line: BSK_IMphg_SRB: Viability Assessment in the BioMAP Diversity Plus: IMphg Assay (AID 2284292).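 Note: measured one day after compound addition.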 To be noted: primary human endothelial cells with macrophages. An outline of the steps:
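SRB viability endpoint: cultures of human endothelial cells plus macrophages fixed with 10% TCA, stained with 0.1% SRB, read at 560 nm 24 h post-dosing. Only gain-of-signal fitted, relative to DMSO.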

Read-out in assay [6]: Macrophage colony-stimulating factor (MCSF), CSF1 (gene 1435)
The assay is described as follows: BSK_IMphg_MCSF: BioMAP Diversity Plus: IMphg Assay for Macrophage colony-stimulating factor (MCSF) Biomarker Activity (AID 2284293). The note with it: primary human endothelial cells with macrophages. Summed up:
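M-CSF was measured by ELISA in human venular endothelial cell/macrophage co-cultures dosed for 24 hours. Sulforhodamine B staining of parallel cultures assessed cytotoxicity; data fitted against DMSO baseline.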

Read-out in assay [7]: Interleukin-10 (IL10), IL10 (gene 3586)
The assay is described as follows: BSK_IMphg_IL10: BioMAP Diversity Plus: IMphg Assay for Interleukin-10 (IL10) Biomarker Activity (AID 2284294). To be noted: primary human endothelial cells with macrophages. Summed up:
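IL-10 read by ELISA after 24 h chemical exposure of primary human venular endothelial cell/macrophage cocultures, with DMSO as baseline. Parallel SRB staining (560 nm) gauged overt cytotoxicity.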

The nature of assay [8]: BSK_IMphg_SRB.Mphg: Macrophage Viability Assessment in the BioMAP Diversity Plus: IMphg Assay (AID 2284295). To be noted: primary human endothelial cells with macrophages. Summed up:
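Cytotoxicity read-out: parallel cultures fixed with 10% TCA, stained with 0.1% sulforhodamine B, read at 560 nm. System combines venular endothelium and macrophages; sampled 24 h post-dosing, fitted positively relative to DMSO control.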

Read-out in assay [9]: Thrombomodulin, THBD (gene 7056)
The assay is described as follows: BSK_LPS_Thrombomodulin: BioMAP Diversity Plus: LPS Assay for Thrombomodulin Biomarker Activity (AID 2284296). The note with it: primary human HUVEC with PBMC. An outline of the steps: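 Thrombomodulin on the surface of LPS-activated endothelial/PBMC co-cultures was quantified by ELISA at 24 hours post-dosing, with DMSO as baseline. Parallel SRB total-protein staining flagged overt cytotoxicity.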

One may read the AC50 as the midpoint of the concentration-response curve, whichever way the signal moves.

E-selectin (Homo sapiens), sequence (P16581 whole entry, looked up): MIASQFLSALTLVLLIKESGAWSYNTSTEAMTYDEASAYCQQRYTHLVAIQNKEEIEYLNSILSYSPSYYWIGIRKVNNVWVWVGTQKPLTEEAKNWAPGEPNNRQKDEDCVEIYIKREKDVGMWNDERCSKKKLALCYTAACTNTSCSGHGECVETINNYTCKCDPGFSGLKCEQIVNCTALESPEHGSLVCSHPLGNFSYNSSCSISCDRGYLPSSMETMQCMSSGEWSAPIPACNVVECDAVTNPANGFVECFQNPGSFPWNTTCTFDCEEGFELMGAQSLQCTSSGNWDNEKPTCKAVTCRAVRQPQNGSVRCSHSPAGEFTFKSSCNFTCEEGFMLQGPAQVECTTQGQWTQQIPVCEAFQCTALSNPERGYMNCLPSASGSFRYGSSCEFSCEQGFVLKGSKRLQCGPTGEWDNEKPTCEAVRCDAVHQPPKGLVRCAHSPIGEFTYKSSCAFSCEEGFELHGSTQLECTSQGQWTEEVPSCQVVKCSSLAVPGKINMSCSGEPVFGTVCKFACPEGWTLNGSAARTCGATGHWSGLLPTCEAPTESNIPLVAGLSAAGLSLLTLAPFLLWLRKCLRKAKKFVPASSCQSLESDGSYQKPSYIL

With `O=S(=O)(O)C(F)(F)C(F)(F)C(F)(F)C(F)(F)C(F)(F)C(F)(F)C(F)(F)C(F)(F)F`, the outcome in [1] was “inactive”; with CD40, CD40 (gene 958), “inactive”; in assay [2] it was “inactive”; in [3] it was “inactive”; in [5], “inactive”; in assay [6] it was “inactive”. For the same molecule, the result in assay [8] and in assay [9] was inactive. In addition, the AC50 in [2] is 30 µM (active) and 8.71 µM (active); in assay [4], 30 µM (active) and 38.2 µM (active); in assay [7], 45.3 µM (active) [middle of 4 runs].
Consider `O=C(O)C(F)(F)C(F)(F)C(F)(F)C(F)(F)C(F)(F)C(F)(F)C(F)(F)F`, for which the outcome in [1] is “inactive”; in the assay with CD40, CD40 (gene 958), “inactive”; in assay [2], “inactive”; in assay [3], “inactive”; in assay [4] it was “inactive”; in assay [5], “inactive”. The result in assay [6], in assay [7], in [8] and in [9] was inactive. Further, the half-maximal activity concentration (AC50) in assay [7] is 30 µM (active); in [9], 0.609 µM (active).
